This is a sample that favours compounds with a hit; in the whole collection about 1.8% have one here.
Mot1-301 SUMO = yeast Mot1-301 growth rescue at high temperature, primary screen, SUMOylation pathway inhibitor project, S. cerevisiae, ATP luminescence, 38.5C | S. cerevisiae Mot1-301 growth rescue; percent above DMSO median, 100 means doubled | growth rescue, % at 18.8 µM | 320,000 tested, 1% active | AID 2716, 2010;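 active = every valid replicate shows activation above 250% relative to neutral control wells; inactive = the rest, any valid replicate at or below 250%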
AI-2 QS modul = Vibrio harveyi AI-2 quorum sensing modulators, primary screen, JMH597 strain, luminescence/OD600 ratio | activity change, % at 7.5 µM | AID 2094, 2009 | Vibrio harveyi JMH597 AI-2 luminescence/OD600 ratio, 9 h; stronger effect = lower value; strain lacks LuxN and CqsS sensors; 0 = neutral-control median | 300,000 tested, 0.4% active; in the data active = activity change below about -75%, passing the limit was not always enough; inconclusive = no clear call, values can overlap the other calls;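 note: luminescence divided by OD600 gain over 9 h not by final OD600 alone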
aDG glyco up = activators of alpha-DG glycosylation, primary screen, uHTS, Pro5-aDG cells, AlphaScreen | alpha-DG glycosylation AlphaScreen (IIH6); 0% Pro5, 100% B10-LARGE cell signal | activation, % at 10 µM | 360,000 tested, 0.22% active;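 active = activation of at least 8% versus controls, or a plate z-score of at least 8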;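 note: Pro5 are CHO cells carrying HIG-tagged alpha-DG that lacks glycosylation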
ARNT TACC3 PPI = disruptors of ARNT/TACC3 protein interaction, primary screen, biochemical, AlphaScreen, single concentration. Transforming acidic coiled-coil-containing protein 3 (Homo sapiens), Q9Y6A5. AlphaScreen His-ARNT PAS-B/GST-TACC3 binding, luminescence; TACC3 fragment carries E629A point mutation. inhibition, % at 9.99 µM. 390,000 tested, 0.66% active;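 active = mean inhibition of replicates at least 50% and at least half of replicates each reaching 50%; inconclusive = half or more replicates reach 50% but mean below 50%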
Bfl-1 A1 inh = caspase 3/7 activation in MEF A1-2A-BIM cells, primary screen, A1 inhibitor project, cell-based, luminescence, HTS; Caspase-Glo 3/7 luminescence, 3 h; percent of clofoctol response, vehicle zero; caspase activation, % (no concentration beside the values); 330,000 tested, 0.066% active;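 active = over half of replicate activation scores above 10%, or exactly half above 10 with the replicate mean above 10; inconclusive = replicate mean below 10 yet half the replicates above 10; inactive = over half of replicates below 10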
ARNT Alpha ctr-1 = AlphaScreen signal interference compounds, dose response, artefact control for ARNT-TACC3 interaction inhibitor project, biochemical, luminescence, cherry-pick. shares compounds with ARNT TACC3 PPI. His-ARNT PASB-GST AlphaScreen artifact counter-screen. AC50, µM (series often up to 68 µM). 1,200 tested, 50% active;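 active = every separate test run was called active for a drop in luminescence, with AC50 within twice the top valid dose, actives reach about 71 µM in these data; inconclusive = the separate test runs disagree in their calls; inactive = all runs inactive, including signal change in the wrong direction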
ARNT Alpha ctr-2 = AlphaScreen signal interference by compounds, dose response, artefact control for ARNT/TACC3 disruptor project, biochemical, dual-tagged ARNT, dry powder; shares compounds with ARNT TACC3 PPI; Dual-tagged His-ARNT PASB-GST AlphaScreen artifact counter-screen; AC50, µM; 45 tested, 70% active; AID 720564, 2013;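 active = luminescence drop, with half-maximal potency fitted within twice the sample's top valid dose, cut at about 70 µM in these data; inactive = the rest, including signal moving the wrong way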
A number is an active result; i = inactive; ? = inconclusive; nt = not tested or not shown.

SMILES	Mot1-301 SUMO	AI-2 QS modul	aDG glyco up	ARNT TACC3 PPI	Bfl-1 A1 inh	ARNT Alpha ctr-1	others
COC(=O)C1CCN(C(=O)COC(=O)c2ccc(OC)c(S(=O)(=O)N3CCCc4ccccc43)c2)CC1	i	i	i	i	i	nt
O=C(C1CCCCC1)N1CCCC(c2nc(-c3ccc(F)cc3)no2)C1 (stereo not given)	i	i	i	i	i	nt
CC(NC(=O)c1ccccc1Cl)c1ccc(-n2ccnc2)cc1 (stereo not given)	i	i	i	i	?	nt
Cc1cc(C)c(S(=O)(=O)N2CCCC2=O)c(C)c1N(C)S(C)(=O)=O	i	i	i	9.2	i	i
CCOC(=O)c1c(NCC2CCCO2)c2ccccc2[nH]c1=O (stereo not given)	i	i	i	i	i	nt
CCOc1ccc2c(c1)C(N(CCN1CCOCC1)C(=O)Nc1ccc(OC)cc1OC)CC(C)(C)O2 (stereo not given)	i	i	i	i	?	nt
CCCCCc1cc(=O)oc2c(C(CCN(CC)CC)c3ccc(N(C)C)cc3)c(OC)cc(OC)c12 (stereo not given)	i	i	i	50.3	i	12.3µM
Cc1ccc(C(=O)NCC(=O)OCCCn2c(=O)[nH]c3ccccc32)cc1C	nt	nt	i	nt	nt	nt
COc1ccc(COC(=O)CCN=C2NS(=O)(=O)c3ccccc32)cc1F	i	i	i	i	i	nt
COc1cccc(CNc2nc(-c3ccccn3)nnc2-c2ccccc2)c1	nt	nt	nt	nt	nt	1.64µM
Cc1ccc(N(C)S(=O)(=O)c2cccc(C(=O)Oc3ccc4c(C)cc(=O)oc4c3)c2)cc1	i	i	i	53	i	i
CCNC(=O)C(=O)N/N=C/c1cc([N+](=O)[O-])ccc1O	i	i	i	61.3	i	25µM
COC(=O)[C@]12CCCCC=C1N(Cc1cccc3ccccc13)C(=O)[C@H](CC(=O)NCc1ccccc1)C2	nt	nt	i	nt	nt	nt
COc1ccc(-c2n[nH]c(=S)nc2-c2ccc(OC)cc2)cc1	i	i	i	i	i	nt
COC(=O)CN(c1ccccc1OC)S(=O)(=O)c1ccccc1	i	i	i	i	i	nt
CN(C)CC[C@@H](c1ccc(Cl)cc1)c1ccccn1	i	i	i	i	i	nt
Cc1ccc(C(=O)Nc2ccccc2N2CCCCC2)cc1	i	i	i	i	i	nt
Cc1ccc(S(=O)(=O)N[C@@H]2CC[C@@H](CCNC(=O)C3CCC3)O[C@@H]2CO)cc1	nt	nt	nt	i	nt	nt
CS(=O)(=O)N1CCC2CC1c1cc(-c3ccccc3)ccc12 (stereo not given)	nt	nt	i	i	nt	nt
Cc1ccc(C(=O)Cc2ccccc2)cc1	nt	nt	i	i	nt	nt
O=C(CSc1nnc(-c2ccccn2)o1)Nc1ccccc1C(F)(F)F	i	i	i	55	i	i
CO[C@@H]1CN(C)C(=O)c2cc(NC(=O)C3CCOCC3)ccc2OC[C@@H](C)NC[C@H]1C	nt	nt	nt	i	nt	nt
Cc1ccc(Cn2cccc(NS(C)(=O)=O)c2=O)cc1	nt	i	i	64	nt	i
CC(C)C(=O)NC(c1ccco1)c1ccc2cccnc2c1O (stereo not given)	i	i	i	53.4	i	28.5µM	ARNT Alpha ctr-2=9.4
C[C@@H]1CN([C@@H](C)CO)C(=O)c2cc(NS(=O)(=O)c3cccs3)ccc2O[C@@H](C)CCCCO[C@@H]1CN(C)S(=O)(=O)c1cn(C)cn1	nt	nt	nt	i	nt	nt
SMILES	Mot1-301 SUMO	AI-2 QS modul	aDG glyco up	ARNT TACC3 PPI	Bfl-1 A1 inh	ARNT Alpha ctr-1	others
O=C(CN1C(=O)NC2(CCCC2)C1=O)NCc1ccco1	i	nt	i	i	i	nt
Cc1ccc(C(C(=O)NCc2ccccc2)N(C(=O)c2csnn2)c2cccc3ccccc23)o1 (stereo not given)	i	i	i	i	i	nt
C/C=C/c1ccc2c(c1)O[C@@H](CN(C)C(=O)c1ccccc1)[C@@H](C)CN([C@H](C)CO)S2(=O)=O	nt	nt	nt	i	nt	nt
CCCN(CCC)c1nc(Cl)nc(NCCN2CCOCC2)n1	nt	i	i	i	i	nt
O=C(NC[C@H]1[C@H](c2ccccc2)[C@H](CO)N1Cc1ccccn1)C1CCC1	nt	nt	nt	38.1	nt	i
OCCCNc1nc(-c2ccccn2)nnc1-c1ccccc1	nt	nt	nt	nt	nt	1.2µM
CC(=O)N1CCc2cc(C(=O)CN3CCN(c4cccc(Cl)c4)CC3)ccc21	i	i	i	i	i	nt
Cc1nc(NC(N)=S)sc1C(=O)Nc1ccccc1	i	i	i	i	i	nt
CCCN(CCC)c1nc(-c2ccccn2)nc2ccccc12	i	i	i	59.7	i	i
O=C(c1cc(N2C(=O)C3C4CCC(C4)C3C2=O)ccc1Cl)N1CCN(c2ccc(F)cc2)CC1 (stereo not given)	i	i	i	i	i	nt
COC(=O)CCC(=O)N1CCCC(C(=O)c2ccc(Cl)cc2C)C1 (stereo not given)	i	i	i	i	i	nt
Cc1ccc(S(=O)(=O)c2c(C)cc(C)[nH]c2=O)cc1	i	i	i	i	i	nt
CC(C)C(=O)NC(c1ccco1)c1cc(Cl)c2cccnc2c1O (stereo not given)	nt	nt	nt	nt	nt	nt	ARNT Alpha ctr-2=43.1
COc1ccc(-c2cc(NCc3ccccn3)n3ncnc3n2)cc1	i	i	i	52	i	i
COc1cc(OC)c2c(-c3ccccc3)cc(=O)oc2c1C(CCN1CCCCC1)c1ccc(N(C)C)cc1 (stereo not given)	i	i	i	44.3	i	12.4µM
C/C(=N/NC(=O)c1ccncc1)c1cc2ccc(O)cc2oc1=O	i	nt	i	56.9	i	i
CN(C)CCNc1ccc2ncn3c4ccc(O)cc4c(=O)c1c23	nt	nt	i	58	nt	i
O=C(Nc1ccc2c(c1)[C@@H]1C[C@H](CC(=O)N3CCc4ccccc4C3)O[C@@H](CO)[C@@H]1O2)c1ccc2c(c1)OCO2	nt	nt	nt	51.2	nt	49.5µM
N/C(=N\OC(=O)COc1ccc(Cl)cc1Cl)c1ccccn1	nt	i	i	i	i	nt
CCOC(=O)Cc1nnc(NC(=O)c2ncn[nH]2)s1	i	i	i	69	i	i
Cc1cccc(NC(=O)/C(=C\c2ccco2)NC(=O)c2cccs2)c1	i	i	i	i	i	nt
O=C(NN=C1CCCC1)c1ccc(O)cc1O	i	i	i	48.5	i	i
CN(CCOc1ccc(Cl)cc1)C(=O)Cc1ccc(S(=O)(=O)N2CCOCC2)s1	i	nt	i	i	i	nt
O=C(NC[C@@H]1[C@@H](c2ccccc2)[C@@H](CO)N1Cc1ccccn1)C1CC1	nt	nt	nt	i	nt	nt
C[C@@H]1CN([C@H](C)CO)S(=O)(=O)c2ccc(C3=CCCC3)cc2O[C@H]1CN(C)Cc1ccccn1	nt	nt	nt	17.3	nt	50.5µM
O=C(Nc1nnc(-c2cccs2)o1)c1ccco1	i	i	i	51	i	i

High-throughput results: PubChem BioAssay, several laboratories
